# ssDAF-12 act: activators of S. stercoralis DAF-12 nuclear receptor. HEK293 ssDAF-12/GRIP1 lit1-tk-luc reporter, luminescence; % of 3 µM dafachronic acid response. activation, % at 6.8 µM. 370,000 compounds, 1% hits;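 active = activation above the mean over all tested compounds plus 3 SD, cut at about 0.9% in these data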
# hgDAF12 agonist: activates the H. glycines DAF-12 receptor ligand-binding domain | activation, % at 6.8 µM | 370,000 compounds, 1.8% hits | HEK293 GAL4-hgDAF12 UAS-luciferase reporter, agonist luminescence; normalized to butyrate control;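 active = activation above a cutoff set at the mean of all screened compounds plus 3 SD, cut at about 10% in these data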
# GAA850 FXN act: activators of GAA850 frataxin (FXN) promoter; HEK293 lucGAA850 FXN promoter luciferase reporter, 24 h; percent of 10 µM SAHA response; 360,000 compounds, 0.56% hits; activation, % at 6 µM;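 active = activation above the average of all compounds screened plus 3 SD, cutoff fixed separately per campaign, cut at about 7.5% in these data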
# DAX1 inh-1: NR0B1 (DAX1) inhibition | P51843 | HEK293 Gal4-DAX1 luciferase reporter, luminescence | inhibition, % at 6.75 µM | 340,000 compounds, 0.99% hits;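 active = inhibition above the mean over all tested compounds plus 3 SD, cut at about 4.2% in these data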;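 also: inhibition shows as a rise in luminescence from relieved DAX1 repression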
# Target sequence (P51843 207-470 limits assumed): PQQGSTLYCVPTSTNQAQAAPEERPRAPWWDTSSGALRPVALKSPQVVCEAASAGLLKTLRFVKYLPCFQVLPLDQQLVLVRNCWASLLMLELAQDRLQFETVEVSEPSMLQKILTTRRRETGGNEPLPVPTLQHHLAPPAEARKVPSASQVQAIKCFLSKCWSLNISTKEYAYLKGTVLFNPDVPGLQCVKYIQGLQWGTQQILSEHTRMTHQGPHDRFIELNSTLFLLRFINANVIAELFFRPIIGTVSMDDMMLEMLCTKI
# DAX1 inh-2: inhibitors of DAX1 repression of SF-1 activated StAR promoter; HEK293T StAR-luciferase reporter, SF-1/DAX-1 repression relief; 370,000 compounds, 1.1% hits; inhibition, % at 6.8 µM; AID 652010;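 active = inhibition above the mean over all tested compounds plus 3 SD, cut at about 3.6% in these data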;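 also: higher inhibition means more luminescence from relief of DAX-1 repression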
# hcDAF12 agonist: H. contortus DAF-12 activation, primary screen. HEK293 hcDAF-12 lit1-tk-luc reporter, luminescence; 0% DMSO, 100% Δ7-dafachronic acid. activation, % at 6.8 µM. 370,000 compounds, 1.4% hits. AID 652067;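 active = activation above the mean of all tested compounds plus 3 SD, cut at about 5.5% in these data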
# Numbers stand for hits; – = inactive; · = not tested or not shown; ! = not active in a repeat. This is a sample that favours compounds with a hit; in the whole collection about 4.5% have one here.
SMILES,ssDAF-12 act,hgDAF12 agonist,GAA850 FXN act,DAX1 inh-1,DAX1 inh-2,hcDAF12 agonist
Cc1cc(OCC(=O)Nc2ccccc2C)no1,–,–,–,–,–,–
C=CCN(CC#Cc1ccccc1)CC=C,–,–,·,·,–,–
Cc1nc(-c2ccc(NC(=O)CC(C)C)cc2)cs1,–,12.7,–,–,–,–
Cn1c(=O)c(=O)n(C)c2cc(S(=O)(=O)N3CCN(Cc4ccc5c(c4)OCO5)CC3)ccc21,–,–,·,·,–,–
O=C(NC(=Nc1nc2ccccc2o1)NC(=O)c1ccccc1)c1ccccc1,–,–,–,–,–,–
C(=C\c1ccccc1)/CN1CCN(C(c2cc3ccccc3o2)c2nnnn2-c2ccc3c(c2)OCCO3)CC1 (stereo unspecified),–,–,·,·,–,–
c1ccc(-c2nc3ccccc3n2C(c2ccccc2)c2nc3ccccc3[nH]2)cc1 (stereo unspecified),–,12.5,·,·,–,–
CC[C@]12CCCN3CCc4c(n(c5ccccc45)[C@@](O)(C(=O)OC)C1)[C@@H]32,–,–,–,5.0,–,–
CC(OC(=O)c1ccc(Cl)nc1)C(=O)NC1(C#N)CCCCC1 (stereo unspecified),–,–,–,4.5,–,–
Cc1ccc(OCC(=O)Nc2ccc3c(c2)OC(F)(F)O3)c([N+](=O)[O-])n1,–,–,–,–,–,–
O=C(CSc1ccc(-c2ccccc2)nn1)c1cccs1,–,12,–,–,–,–
COc1ccccc1CCc1nnc(CCC(=O)N(C)Cc2ccncc2C)o1,–,–,–,–,–,–
O=C(NNC(=O)c1cc2ccccc2oc1=O)c1ccccc1,–,–,–,–,–,–
Nc1nnc(-c2cc3ccccc3oc2=O)s1,–,–,–,–,–,–
COc1ccc2oc(C(=O)N3CCCc4ccccc43)c(C)c2c1,–,–,–,–,4.3,–
C=C(C)Cn1cnc2c(oc3nc4c(cc32)CCCC4)c1=O,–,–,–,6.6,–,–
COC(=O)C[C@H]1CC[C@@H]2[C@@H](COc3ccc(NC(=O)C4CCCCC4)cc3C(=O)N2C)O1,–,–,·,·,–,–
CCOC(=O)c1nc(-c2ccc(OC)c(OC)c2)cnc1C#N,–,–,–,6.9,–,–
CCOC(=O)CSc1nnc(Cn2c(=O)sc3ccccc32)n1C,–,–,–,5.8,–,–
CCC(C)N1C(=O)S/C(=C/c2ccc(N3CCOCC3)cc2C)C1=O (stereo unspecified),–,–,–,–,–,–
Cc1nc2c(-c3ccc(F)cc3)cnn2c(N)c1-c1ccc(F)cc1,–,–,–,4.3,–,–
O=C(CCl)c1cc2c3c(c1)CC(=O)N3CCC2,–,–,8.6,–,–,–
CCOc1ccc(N(CC(=O)Nc2cc(C)cc(C)c2)S(C)(=O)=O)cc1,–,–,–,–,–,–
COC(=O)C1(F)C(=O)NC(=O)NC1OC (stereo unspecified),–,–,·,·,–,–
CC(C)[C@H](NC(=O)OCc1ccccc1)C(=O)OCC(=O)N1CCCCC1,–,12,–,–,–,–
SMILES,ssDAF-12 act,hgDAF12 agonist,GAA850 FXN act,DAX1 inh-1,DAX1 inh-2,hcDAF12 agonist
Cc1ccc(CNC(=O)Nc2ccc(C)cc2)cc1,–,–,–,–,–,–
NC(CSC(c1ccccc1)(c1ccccc1)c1cccc2ccccc12)C(=O)O (stereo unspecified),·,·,–,4.5,·,·
O=C(NCc1ccccc1Cl)C1CCN(S(=O)(=O)N2CCCCCC2)CC1,–,–,–,4.8,–,–
CSCCC(NS(=O)(=O)c1ccc2c(c1)oc(=O)n2C)C(=O)NC1CCC(C)CC1 (stereo unspecified),–,–,–,–,3.7,–
CCN(CC(=O)Nc1ccccc1C(F)(F)F)C(=O)CCOc1ccc(C)cc1,–,–,–,–,–,–
CSc1ccccc1C(=O)N1CCc2ccc(NC(=O)c3ccccn3)cc2C1,–,10.7,–,–,–,–
COc1ccc2c(c1)CN1C(=O)N(CC(C)C)S(=O)(=O)CC21 (stereo unspecified),–,–,·,·,–,–
COc1cccc(-c2ccc(SCC(=O)NCCc3ccccc3)nn2)c1,–,–,–,–,–,–
Cc1nnsc1-c1c(C(=O)N2CCOCC2)c(C)nn1-c1ccc(Cl)cc1,–,–,–,4.8,–,–
CC(COc1ccccc1C#N)CN1CCC(C(O)(c2ccccc2)c2ccccc2)CC1 (stereo unspecified),–,–,·,·,–,–
CC1CC(C)CN(C(=O)CSc2nnc(N)s2)C1 (stereo unspecified),–,–,–,–,–,–
CC(=O)c1ccccc1OCCOc1ncnc2sccc12,–,11,–,–,–,–
O=C1CSc2ccc(C(=O)N3CCCC(C(=O)N4CCCCC4)C3)cc2N1 (stereo unspecified),–,–,·,·,–,–
COc1ccc2nc(NC(=O)CSc3nc4ccccc4o3)sc2c1,–,–,–,4.7,–,–
CCOC(=O)[C@@]12CCCC3=C1N(CCC3)C(=O)[C@H]2CC(=O)NCc1ccccc1,–,–,·,·,–,–
Clc1ccc(-c2nnc(-c3ccccc3)c(-c3ccccc3)n2)cc1,–,–,–,–,–,–
Cc1nc(SCC(=O)c2cc3ccccc3oc2=O)c(C#N)c(C)c1C(=O)Nc1ccccc1,1.1,–,·,·,–,–
COc1cccc(/C(N)=N/OC(=O)Cc2ccccc2[N+](=O)[O-])c1,–,–,–,4.7,–,–
C=CCOC(=O)C1=C(C)NC(SCC(=O)NC(=O)OCC)=C(C#N)C1c1cccnc1 (stereo unspecified),–,–,–,5.3!,–,–
COc1ccc(NC(=O)C(c2ccccc2F)n2c(=O)c(-c3cc4ccccc4[nH]3)nc3ccccc32)cc1 (stereo unspecified),–,12,·,·,–,–
CC(C)c1ccc2c(c1)C(c1cccs1)=NNC(c1ccncc1)=N2,–,–,–,–,–,–
CS(=O)(=O)NN1C(=O)c2ccccc2NC1c1ccccc1O (stereo unspecified),–,–,–,–,–,–
CN=c1scc(-c2cccs2)n1/N=C/c1ccccc1O,–,–,–,–,–,–
O=C(N/N=C/c1ccccn1)c1cc(-c2ccccc2Cl)n[nH]1,–,–,–,–,–,–
Cc1ccc(NC(=O)CN2CCN(c3nc(-c4ccccc4)cs3)CC2)cc1C,–,–,·,·,–,–
SMILES,ssDAF-12 act,hgDAF12 agonist,GAA850 FXN act,DAX1 inh-1,DAX1 inh-2,hcDAF12 agonist
COc1ccc(-c2cc(-c3ccc(Cl)cc3)n[nH]2)c(O)c1,–,11,–,5.4,–,–
CCN1CCN(c2nc3c(C)cccn3c(=O)c2/C=C(\C#N)S(=O)(=O)c2ccccc2)CC1,–,–,–,–,–,–
CC(C)c1ccc(NC(=O)C2=NNC(=O)CC2)cc1,–,–,–,5.3,–,–
CCOc1ccc(N(CC(=O)Nc2c(C)n(C)n(-c3ccccc3)c2=O)S(=O)(=O)c2cc(OC)ccc2OC)cc1,–,–,·,·,–,–
COc1cc(C=O)ccc1OCc1ccncc1,–,–,–,–,–,–
COc1ccc2nc(NC(=O)CSCC(=O)Nc3cc(C)on3)sc2c1,–,–,–,–,4.2,–

# Assay outcomes (PubChem)
